Vaccinia Venus: inhibitors of vaccinia virus (Venus reporter); Vaccinia virus Venus reporter expression, fluorescence; Potency, µM (top dose mostly 36.5 µM), for inactives: top-dose activity change, negative = inhibition, actives largely listed as inhibitors; 0.46% of 330,000 active; calls by dose curve; tested in A549 cells; also: potency is read from the fitted curve at half-maximal effect; nearly all actives have a fitted effect of over 30% in size
Giardia FBPA inh: inhibitors of Giardia lamblia fructose-1,6-bisphosphate aldolase. A8B2U2. Potency, µM (top dose mostly 59.6 µM), inactives show top-dose activity, negative = inhibition, usual class: inhibitors. 0.71% of 290,000 active. purified Giardia FBPA; also: potency is read from the fitted curve at half-maximal effect; nearly all actives have a fitted effect of over 55% in size
Target sequence (A8B2U2 whole entry, looked up): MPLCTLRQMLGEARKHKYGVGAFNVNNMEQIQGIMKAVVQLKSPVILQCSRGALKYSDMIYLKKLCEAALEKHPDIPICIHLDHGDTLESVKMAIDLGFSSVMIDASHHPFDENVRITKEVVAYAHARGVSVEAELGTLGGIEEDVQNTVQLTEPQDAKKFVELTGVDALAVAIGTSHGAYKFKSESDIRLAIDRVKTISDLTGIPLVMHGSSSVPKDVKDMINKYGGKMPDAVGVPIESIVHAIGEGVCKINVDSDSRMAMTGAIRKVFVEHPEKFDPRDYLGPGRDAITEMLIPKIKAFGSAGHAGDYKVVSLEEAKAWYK
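40 nM FBPA preincubated 10 min at RT with compound (up to 57.5 uM final), then substrate plus GAPDH/TPI/NAD/arsenate coupling and diaphorase/resazurin added. Fluorescence read after 20 min at RT, 525/598 nm.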
Vaccinia mCherry: vaccinia inhibition (mCherry reporter); 0.63% of 310,000 active; AID 720579; Vaccinia virus mCherry reporter infection, fluorescence; Potency, µM (doses to about 36.5 µM), inactives show at the top dose activity change, negative = inhibition, usual class: inhibitors; calls by dose curve; tested in A549 cells; also: potency is read from the fitted curve at half-maximal effect; nearly all actives have a fitted effect of over 35% in size
HCMV inh: human cytomegalovirus inhibition. HFF cells, HCMV-luciferase reporter, 72 h; active compounds read low. activity change, negative = inhibition, % at 57.5 µM. 4.5% of 410,000 active. AID 1259415; in the data active = activity change below about -60%; inconclusive = no clear call, values can overlap the other calls; inactive = above about -39%
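Inhibition of viral replication was scored as loss of reporter luminescence in HFFs infected with HCMV-luciferase (MOI 1 PFU/cell) for 72 h; compounds tested at 2 doses, normalized to buffer and Salinomycin controls.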
FMDV inh: foot and mouth disease virus antiviral activity; 1.2% of 410,000 active; Potency, µM (highest dose often 57.9 µM), inactives show at the highest dose activity change, negative = inhibition, hits mostly inhibitors; FMDV antiviral cell-based qHTS; calls by dose curve; tested in HEK293T cells; also: read-out not given here; potency is read from the fitted curve at half-maximal effect; nearly all actives have a fitted effect of over 45% in size
HCV inh: HCV inhibition | Potency, µM (highest dose often 41.8 µM), for the others: top-dose activity change, negative = inhibition, hits mostly inhibitors | Huh7.5.1 HCVcc-Cre infection, luciferase reporter, 44 h | 3.4% of 340,000 active | AID 651820; also: potency is read from the fitted curve at half-maximal effect
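Seed cells (1,000/well) for 4 h; treat with compound and infect with HCVcc-Cre, moi about 0.5. Incubate 44 h, then detect luciferase activity.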
The depositor's hits bear a star; i = inactive; ? = inconclusive; · = no result given; + = active, no number; [ ] = remark or other dose. Rows were chosen to be rich in hits. Some 7.5% of all compounds tested hit in one or more screens of this group. Unless noted, calls follow the shape of the dose curve; as a rule, active = well fitted curve in the direction sought with a large enough effect; inconclusive = small, poorly fitted or top-dose-only effect, or another doubt; inactive = no such curve, though single readings can be large; an effect the other way counts as inactive or inconclusive. % is scaled to controls: 0 for no effect and ±100 for the full control effect.

SMILES	Vaccinia Venus	Giardia FBPA inh	Vaccinia mCherry	HCMV inh	FMDV inh	HCV inh
CCC(=O)NC(c1cc(Cl)c2cccnc2c1O)C1CC1 (centres undefined)	·	·	·	-95*	?	·
CCSc1cc(C)nc2c(-c3ccccc3)c(C)nn12	-21%	4%	-23%	-27	15%	?
COc1ccccc1NS(=O)(=O)c1cccc(NC(=O)c2nn(C)c(=O)c3ccccc23)c1	·	·	·	33	-10%	?
COc1ccc(C(=O)N/N=C/c2ccc(N(C)c3ccccc3)cc2)cc1	·	·	·	-37	32µM*	7.1µM*
O=C(NC(CSCc1ccccc1)C(=O)N/N=C/c1ccc(O)cc1O)c1ccc([N+](=O)[O-])cc1 (centres undefined)	·	?	·	-7	-21%	10µM*
CCN(CC)S(=O)(=O)c1ccc2c(c1)c(=O)c(C(=O)NCc1ccccc1OC)cn2C	?	·	?	?	0%	·
COC(=O)C(CC(=O)c1ccc(Cl)cc1)c1ccccc1 (centres undefined)	-16%	·	-23%	-101*	4%	3%
O=C(COc1ccccc1)NCC(=O)Nc1ccncc1	-2%	·	i	-13	0%	28%
COc1cccc(CNCc2ccccn2)c1OC	?	17%	?	-61*	·	-7%
COc1ccc2c(c1)-c1nc(N)sc1CC2	-18%	?	?	?	27%	?
COc1ccc(CCN2C(=O)CC(NNC(=O)c3ccccc3Br)C2=O)cc1 (centres undefined)	-5%	6%	i	-65*	-13%	1%
Cc1cccc(NC(=O)CSc2nc(C)c(CC(=O)c3ccc(Br)cc3)c(C)c2C#N)c1C	-5%	-1%	·	-79*	0%	0%
CCC1CCCCN1CCCNC(=O)c1ccc2c(c1)N(Cc1ccccc1F)C(=O)c1ccccc1S2(=O)=O (centres undefined)	?	·	-28%	-101*	-7%	·
O=C(NC1CCCCCC1)c1ccc(Cl)c(S(=O)(=O)N2CCOCC2)c1	2%	3%	16%	23	5%	-18%
O=C(CCC(=O)N1CCOc2ccccc21)Nc1cc(F)ccc1F	4%	1%	-2%	-19	-1%	?
COC(=O)C(C(=O)OC)c1ccccc1NS(=O)(=O)c1c(C)cc(C)cc1C	-9%	·	-15%	-10	-10%	·
O=C(Nc1ccc(F)cc1F)c1ccc(CN2CC(=O)N3CCCCC3C2=O)cc1 (centres undefined)	4%	·	-10%	15	0%	·
COc1cc(=O)n2c(c1C(=O)N(C)Cc1nonc1C)CCN(C(=O)C1C(C)(C)C1(C)C)CC2	0%	·	i	·	4%	·
Cc1ccc(Cl)cc1-n1ncc2c(NCCC3=CCCCC3)ncnc21	-17%	·	-13%	-7	-13%	·
Cc1ccc(CNCC(=O)Nc2ccc(C)cc2Br)cc1	-10%	-3%	-16%	-64*	18%	17%
Clc1ccc(-c2csc(=Nc3cccnc3)n2CCCn2ccnc2)cc1Cl	?	17%	?	-94*	32µM*	11µM*
CCOc1cccc2cc(-c3nc4ccc(C(=O)O)cc4[nH]3)c(=O)oc12	-8%	·	0%	47	11µM*	·
Cc1nn(-c2ccc(F)cc2)c2sc(C(=O)N3CCCCCC3)cc12	-27%	-1%	·	-8	45%	14µM*
COc1ccc(NC(=O)c2c(C)oc3ccc(O)c(CN4CCN(C)CC4)c23)cc1Cl	-6%	·	-17%	-16	-29%	·
CCCN(C(=O)c1cc2c(=O)oc3ccccc3c2s1)c1ccccc1C	-7%	·	-7%	-9	40µM*	·
SMILES	Vaccinia Venus	Giardia FBPA inh	Vaccinia mCherry	HCMV inh	FMDV inh	HCV inh
CN1CCN(C2CN(Cc3cn(Cc4cccc(C(F)(F)F)c4)nn3)S(=O)(=O)C2)CC1 (centres undefined)	5%	·	-2%	-20	-26%	·
CCN(CC)S(=O)(=O)c1ccc2c(c1)c(=O)c(C(=O)NCc1ccccc1Cl)cn2C	-15%	·	-15%	-65*	-12%	·
COc1ccc(-c2cc(C(F)(F)F)n3nc(C(=O)Nc4cccc(Cl)c4Cl)cc3n2)cc1OC	-2%	·	1%	-4	-11%	·
O=C(NC1=NCCS1)c1ccccc1OCc1ccccc1Cl	·	0%	·	-12	-8%	13µM*
O=C(COC(=O)c1c2c(nc3ccccc13)CCCC2)Nc1ccc2c(c1)OCO2	-20%	1%	·	-27	-21%	5.6µM*
CC(C)CN1CCN=C1Nc1ccccc1	-2%	-1%	-9%	-18	-8%	14%
Clc1cccc(Nc2nc(-c3ccncc3)cs2)c1	?	2%	?	146	-11%	10µM*
CC(=O)N1c2ccc(S(=O)(=O)N3CCC(C(=O)Nc4cccc(C(F)(F)F)c4)CC3)cc2CC1C (centres undefined)	-16%[7.34 µM]	-1%	-14%[7.34 µM]	-89*	?	2.5µM*
O=C(NCc1ccccc1)[C@H]1[C@H](CO)[C@H]2Cn3c(cccc3=O)[C@H]2N1Cc1ccccc1F	·	·	·	-5	·	·
O=c1c(Cl)c(Cl)cnn1Cc1ccc(F)cc1	·	-7%	·	-99*	40µM*	8.9µM*
CCCCc1ccc(-n2nc3ccc(NC(=O)c4cc5ccccc5o4)cc3n2)cc1	-7%	·	-22%	-82*	25µM*	·
CCc1cccc2c(-c3ccc(F)cc3)nc(SCC(=O)Nc3ccccc3)nc12	-5%	·	-8%	17	-8%	·
O=C(COc1ccc(Cl)cc1Cl)N/N=C/CCc1ccccc1	-6%	-5%	-8%	?	5%	17%
COC(=O)c1cc(=O)n(Cc2ccco2)c(=Nc2ccc(F)c(Cl)c2)s1	?	0%	?	-29	?	?
COc1ccccc1N1CCN(C(=O)c2cc3ccc4ccc(C)[nH]c4c3n2)CC1	-3%	·	-10%	-11	-13%	·
C/C(=N\Nc1ccc([N+](=O)[O-])cc1)c1ccc(C#N)cc1	0%	-1%	-20%	-18	-2%	6%
CNCc1c(OCc2ccccc2)ccc2ccccc12	-11%	?	-25%	-7	-2%	?
Cc1ccc(C(NC(=O)Nc2ccccn2)C(Cl)(Cl)Cl)cc1F (centres undefined)	1%	11%	-15%	?	-27%	8%

Assay outcomes deposited in PubChem by National Center for Advancing Translational Sciences (NCATS).
